From PubChem BioAssay
The sample as a whole holds a higher share of hits than the screen did.
D1 allo mod = D1 CRE-luciferase signal change, two-sided – cell-based, HEK293 D1, dopamine EC30, D1 allosteric modulator project, primary screen; D(1A) dopamine receptor (Homo sapiens), P21728; dopamine EC30 potentiation; actives deviate in either direction; B-score at 10 µM; actives 5.9% (n = 58,000); AID 641, 2007;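 active means luminescence count or its row- and column-corrected plate score outside the 99.7% band of the plate's sample wells, on either side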
DAT uptake mod = changed hDAT dopamine uptake under cocaine IC80, either direction, primary screen, cocaine antagonist project, cell-based, LLC-PK1 hDAT, [14C]-dopamine uptake, MLSMR | Sodium-dependent dopamine transporter (Homo sapiens), Q01959 | actives 1.3% (n = 110,000) | LLC-PK1 hDAT cells, [14C]-dopamine uptake with cocaine IC80; actives deviate in either direction | B-score at 10 µM;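 active means Z score or B-score, a plate-position-corrected score, falls beyond the plate's 99.7% confidence bounds, in either direction; inactive means both scores lie inside the 99.7% bounds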
PKA kinase inh = inhibitors of human PKA kinase activity, primary screen, biochemical, ATP-depletion luminescence, Kemptide substrate. actives 0.1% (n = 65,000). PKA Kemptide phosphorylation, Kinase-Glo ATP luminescence. cAMP-dependent protein kinase catalytic subunit alpha (Homo sapiens), P17612. inhibition, % at 6 µM;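 active means inhibition above the screen-wide mean inhibition plus 3 SD, cut at about 21% in these data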
ROCK2 inh = inhibitors of human ROCK2 kinase, primary screen, biochemical, high-throughput, luminescence | Rho-associated protein kinase 2 (Homo sapiens), O75116 | purified ROCK2, Kinase-Glo ATP depletion luminescence | inhibition, % at 6 µM | actives 0.35% (n = 60,000) | AID 604, 2007;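 active means inhibition above the screen-wide mean inhibition plus 3 SD, cut at about 18% in these data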
Target sequence (O75116 whole entry, looked up): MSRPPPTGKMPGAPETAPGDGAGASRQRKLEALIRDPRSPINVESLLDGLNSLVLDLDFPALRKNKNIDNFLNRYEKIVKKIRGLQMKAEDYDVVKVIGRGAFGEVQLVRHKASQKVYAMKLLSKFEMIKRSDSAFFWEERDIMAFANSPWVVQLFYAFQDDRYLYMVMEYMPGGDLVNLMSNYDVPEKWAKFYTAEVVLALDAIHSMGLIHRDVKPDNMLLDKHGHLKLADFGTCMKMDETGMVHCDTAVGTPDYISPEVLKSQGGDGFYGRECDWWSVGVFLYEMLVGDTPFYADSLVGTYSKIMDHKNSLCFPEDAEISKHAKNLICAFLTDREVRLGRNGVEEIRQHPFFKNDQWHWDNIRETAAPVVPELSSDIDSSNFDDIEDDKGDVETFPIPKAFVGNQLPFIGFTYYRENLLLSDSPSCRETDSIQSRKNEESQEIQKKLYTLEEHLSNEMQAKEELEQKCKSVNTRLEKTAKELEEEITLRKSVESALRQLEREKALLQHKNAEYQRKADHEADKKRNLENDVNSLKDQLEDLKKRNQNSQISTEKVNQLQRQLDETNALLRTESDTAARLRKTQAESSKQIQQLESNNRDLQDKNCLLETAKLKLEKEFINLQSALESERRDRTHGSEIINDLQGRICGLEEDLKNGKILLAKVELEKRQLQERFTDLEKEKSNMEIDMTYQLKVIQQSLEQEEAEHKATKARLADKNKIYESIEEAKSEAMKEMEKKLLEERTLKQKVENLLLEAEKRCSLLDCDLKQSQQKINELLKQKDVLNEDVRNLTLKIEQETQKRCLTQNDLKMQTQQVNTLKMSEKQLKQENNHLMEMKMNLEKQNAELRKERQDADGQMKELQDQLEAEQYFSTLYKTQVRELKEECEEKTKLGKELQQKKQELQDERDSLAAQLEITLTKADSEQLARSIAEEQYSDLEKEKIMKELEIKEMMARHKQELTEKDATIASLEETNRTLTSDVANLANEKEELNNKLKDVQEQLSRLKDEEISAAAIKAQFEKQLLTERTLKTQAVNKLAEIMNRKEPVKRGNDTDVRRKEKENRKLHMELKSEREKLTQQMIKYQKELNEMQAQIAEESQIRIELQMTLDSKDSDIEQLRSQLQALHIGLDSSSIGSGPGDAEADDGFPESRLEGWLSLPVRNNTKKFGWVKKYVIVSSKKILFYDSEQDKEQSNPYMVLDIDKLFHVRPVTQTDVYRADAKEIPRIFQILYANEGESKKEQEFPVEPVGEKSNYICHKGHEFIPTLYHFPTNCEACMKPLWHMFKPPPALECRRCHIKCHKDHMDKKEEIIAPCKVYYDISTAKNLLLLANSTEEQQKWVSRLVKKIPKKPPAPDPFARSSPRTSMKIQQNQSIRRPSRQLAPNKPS
Hits are given with their value.

`CC(C)c1onc(C(=O)N2CCN(Cc3ccccc3)CC2)c1[N+](=O)[O-]` gave DAT uptake mod inactive.
Nc1ccc2c(c1)C(=O)C(=O)c1ccccc1-2 was read as DAT uptake mod -3.21.
Screening O=C(CNS(=O)(=O)c1cccs1)N1CCc2ccccc2C1 returned D1 allo mod inactive, DAT uptake mod inactive, PKA kinase inh inactive and ROCK2 inh inactive.
Screening CCOC(=O)/C(C#N)=C/Nc1ccccc1OC returned DAT uptake mod -8.2.
For CCO[C@@H]1OC(C(=O)O)=C[C@H](c2ccc(Br)cc2)[C@H]1CCCO the results were DAT uptake mod inactive.
`C/C(N)=C(/C#N)C(=O)COC(=O)C1CCC(C(C)(C)C)CC1` (stereo not given) gave DAT uptake mod inactive.
Screening CCOc1ccc2nc3ccc4[nH]onc4c3c2c1 returned D1 allo mod inactive, DAT uptake mod inactive, PKA kinase inh 34.9 and ROCK2 inh inactive.
For Cc1ccc(CSCC(=O)N2CCOCC2)cc1 the results were DAT uptake mod inactive.
CS(=O)(=O)N1CCCC(c2nc(-c3ccc(S(=O)(=O)NCc4ccccc4)cc3)no2)C1 (stereo not given) was read as D1 allo mod -3, DAT uptake mod inactive and PKA kinase inh inactive.
CCOC(=O)C1CCN(CC(=O)Nc2c(C(=O)OC)[nH]c3ccccc23)CC1 was read as D1 allo mod inactive, DAT uptake mod -8.2, PKA kinase inh inactive and ROCK2 inh inactive.
O=C(Nc1ccc(CN2CCOCC2)cc1)c1cc2ccccc2o1 was read as D1 allo mod -4.9, DAT uptake mod inactive, PKA kinase inh inactive and ROCK2 inh inactive.
Screening C/C=C/C(=O)Nc1cccc(C2=NOC3(C2)C[C@@H](C(N)=O)N(C(=O)/C(C)=C/C)C3)c1 (stereo not given in full) returned DAT uptake mod inactive.
For O=C1C=C(c2ccc(Cl)cc2)OC2(CCCC2)O1 the results were DAT uptake mod -2.6.
Screening CCOC(=O)c1[nH]c2ccc(Cl)cc2c1NC(=O)c1nonc1C returned DAT uptake mod inactive.
Screening Cc1nnc2c3ccccc3c(-c3ccccc3)nn12 returned D1 allo mod 15, DAT uptake mod inactive, PKA kinase inh inactive and ROCK2 inh inactive.
`COc1ccc(-c2nnc(SCC(=O)Nc3cc(C)on3)n2N)cc1OC` gave D1 allo mod inactive, DAT uptake mod inactive, PKA kinase inh inactive and ROCK2 inh inactive.
Cc1ccc(S(=O)(=O)N2CCOCC2)cc1C(=O)N1c2ccccc2Sc2ccccc21 was read as DAT uptake mod inactive.
`COc1cc2c(cc1OC)CN(C(C)C(=O)Nc1ccc(NC(C)=O)cc1)CC2` (stereo not given) gave DAT uptake mod inactive.
COc1ccc(N/C=C/C(=O)c2ccc(Oc3ncccn3)cc2)cc1 was read as DAT uptake mod inactive.
C=CCOC(=O)C1=C[C@@H](c2coc3ccccc3c2=O)C[C@@H](OCCCCO)O1 was read as DAT uptake mod 2.8.
`COc1ccc(/C=N/NS(=O)(=O)c2ccccc2)cc1OS(=O)(=O)c1ccc(C)cc1` gave DAT uptake mod inactive.
For COc1ccc(S(=O)(=O)NCCOc2ccccc2)cc1OC the results were DAT uptake mod inactive, PKA kinase inh inactive and ROCK2 inh inactive.
CC(C)c1nc2oc3c(NCc4ccccn4)ncnc3c2c2c1COC(C)(C)C2 was read as D1 allo mod 8.7, PKA kinase inh inactive and ROCK2 inh inactive.
For O=C(OCC(=O)N1CCN(C(=O)c2ccco2)CC1)c1ccccc1OCc1ccc(Cl)cc1 the results were D1 allo mod inactive, DAT uptake mod inactive, PKA kinase inh inactive and ROCK2 inh inactive.
`COc1cc2c(cc1NC(=O)COc1ccc3ccccc3c1)oc1ccccc12` gave DAT uptake mod -7.8.
`O=C1c2cccc3c2[C@H](CCC3)CN1[C@@H]1CN2CCC1CC2` gave DAT uptake mod inactive.
Screening OCOCCCn1c(C2CCCN2c2nc(-c3ccc(F)cc3)cs2)nc2cc(Cl)c(N3CCCCC3)cc21 (stereo not given) returned DAT uptake mod inactive.
Screening COc1ccc(CCNC(=O)CSc2ccc(-c3ccccc3)nn2)cc1OC returned DAT uptake mod 2.
For CC(C)(C)c1csc(NC(=O)c2ccc(Cl)s2)n1 the results were D1 allo mod inactive, DAT uptake mod -2.6, PKA kinase inh inactive and ROCK2 inh inactive.
For CC(=O)c1ccccc1OCCCN1CCCCC1 the results were D1 allo mod -4.4, DAT uptake mod inactive, PKA kinase inh inactive and ROCK2 inh inactive.
Screening CCCc1cc2c(cc1NC(=O)c1ccc(Br)cc1)OCO2 returned DAT uptake mod inactive.
COc1cc(/C=N/NC(=O)COc2ccc(Cl)cc2)ccc1OS(=O)(=O)c1ccc(C)cc1 was read as DAT uptake mod -8.3.
`CN1CCN(C(=O)c2cn(-c3ccccc3)nc2-c2cccnc2)CC1` gave DAT uptake mod inactive.
Screening Cn1c(=O)c2c(nc(N3CCCCC3)n2CCSc2nc3ccccc3s2)n(C)c1=O returned D1 allo mod inactive, DAT uptake mod inactive, PKA kinase inh inactive and ROCK2 inh inactive.
Screening O=C1OCCC1Sc1nnc(-c2ccc3c(c2)OCO3)n1-c1ccccc1 (stereo not given) returned D1 allo mod -3.8, DAT uptake mod inactive, PKA kinase inh inactive and ROCK2 inh inactive.
Screening CCN(CC)CCn1c2ccccc2c2cnc(N)c(C#N)c21 returned DAT uptake mod inactive.
`CCCCCCCCC(=O)Nc1cc(C)ccc1OC` gave DAT uptake mod -7.9.
`Cc1sc2ncn(CC(=O)OC(C)C)c(=O)c2c1C` gave DAT uptake mod inactive.
CCOC(=O)C1=NN(c2ccc(OC)cc2)C(c2ccccc2)CC1=O (stereo not given) was read as DAT uptake mod -8.6.
For Cc1cc(C)n2nc(C(=O)OCC(=O)Nc3ccc4c(c3)OCO4)nc2n1 the results were D1 allo mod -4.9, DAT uptake mod inactive, PKA kinase inh inactive and ROCK2 inh inactive.
CC1CCCN(c2nc3c(c(=O)[nH]c(=O)n3C)n2CCCc2ccccc2)C1 (stereo not given) was read as DAT uptake mod inactive.
Screening CCOC(=O)C1=C(C)NC(=O)NC1c1ccc(OC(=O)c2ccco2)c(OC)c1 (stereo not given) returned D1 allo mod inactive, DAT uptake mod inactive, PKA kinase inh inactive and ROCK2 inh inactive.
Screening CCOC(=O)C1=NN(c2ccccc2)C(c2ccccc2)CC1=O (stereo not given) returned DAT uptake mod inactive.
CC(=O)N1CCc2cc(S(=O)(=O)NCCN3CCC(C)CC3)ccc21 was read as DAT uptake mod inactive and PKA kinase inh inactive.
Screening COc1ccc(C(=O)OCCN2C(=O)c3ccccc3C2=O)cc1OC returned D1 allo mod 5.7.
